Source: article PMC6212790, “How bacterial xenogeneic silencer rok distinguishes foreign from self DNA in its resident genome”
Whole data set: some 33,000 sequences, median “e-score” near -0.038, cut for the highest 2% near 0.33. The full list was thinned out, with the highest values kept by preference.

Biological target: T1, GST-Rok-C97-191 (Bacillus subtilis subsp. subtilis str. …, UniProt O34857 97-191)
T1 sequence: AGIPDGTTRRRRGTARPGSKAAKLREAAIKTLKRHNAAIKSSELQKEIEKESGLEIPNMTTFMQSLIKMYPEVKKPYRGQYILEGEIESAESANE
Assay: protein binding microarray; Rok is a gene silencer of Bacillus subtilis; high values mean tight binding
Details: protein: recombinant; tags: GST (pTH5325, pDEST15-Magic modified); dsDNA, one strand shown
Procedure, shortened: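 Every oligonucleotide joins a 25-mer constant primer to a 35-mer variable part drawn from a de Bruijn sequence of order 10, so each non-palindromic 8-mer appears at least 32 times and each palindromic 8-mer 16 times. The preference for every 8-mer is reported as a unitless, rank-based enrichment score (E-score). This score spans 0.5 for the most favored 8-mer to −0.5 for the most disfavored.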

Sequence | binding signal
CATTTCTA | 0.306 E-score
CTATTGTA | 0.355 E-score
ATTTAAAA | -0.0263 E-score
ACTAGAGA | 0.118 E-score
TATCAATA | 0.331 E-score
AGTGCACT | 0.024 E-score
CATACATA | 0.234 E-score
AACTATCA | 0.369 E-score
CTCTATAC | 0.143 E-score
CGGTAGTA | 0.391 E-score
ATATTCTC | 0.327 E-score
ATAATCTA | 0.289 E-score
ACGTAGAT | 0.219 E-score
TCAGGAGA | -0.166 E-score
ATTTTATG | 0.229 E-score
CCAACTCG | -0.0471 E-score
AACTAGAT | 0.388 E-score
AATATACA | 0.394 E-score
CTTTAGGC | -0.0933 E-score
AGATATTA | 0.356 E-score
AGAACTAT | 0.268 E-score
GTATAAAC | 0.137 E-score
TGGTAGAA | 0.468 E-score
CTAAGTAA | 0.266 E-score
CTACCTAA | 0.174 E-score

Sequence | binding signal
AATCTACT | 0.43 E-score
AAATACTC | 0.205 E-score
ACTATGGA | 0.0778 E-score
GGTAACTA | 0.336 E-score
GCGCAATA | 0.0439 E-score
GAAAGAAC | 0.0785 E-score
GGATGAAC | 0.0137 E-score
CATTGGTA | 0.279 E-score
CGATCGAA | 0.239 E-score
ACCCGCAA | -0.0817 E-score
TAGCACTA | 0.191 E-score
CGCTTTCC | -0.13 E-score
CTCACATC | -0.132 E-score
TGGCAAAA | 0.122 E-score
CCGGACAA | -0.145 E-score
ATGTACAG | 0.317 E-score
ATAGAATC | 0.274 E-score
AAGCAAGC | -0.165 E-score
TTATAAAA | 0.218 E-score
ACCGCTAA | 0.13 E-score
AATTACTA | 0.43 E-score
CAAGCAGA | 0.0345 E-score
AAACATAT | 0.276 E-score
TTACGTAA | 0.261 E-score
AGTATAAA | 0.289 E-score

Sequence | binding signal
CCTAATGC | -0.154 E-score
AAAGGGTT | -0.0515 E-score
AAACTACA | 0.387 E-score
TAAGGCAA | 0.0603 E-score
CTACTATC | 0.344 E-score
GAGTAGAA | 0.279 E-score
CCGTTGGA | -0.177 E-score
TAACTATA | 0.347 E-score
AAGACGGC | -0.186 E-score
ATAGAAAA | 0.267 E-score
ATGCATAC | 0.0643 E-score
GTCAGAAA | 0.0136 E-score
ATAGTAAT | 0.396 E-score
ACCGCTCG | -0.0635 E-score
AAGTAGTA | 0.358 E-score
GGAGTAGA | 0.102 E-score
CATTCATA | 0.181 E-score
CGTAGAAG | 0.0648 E-score
AATCTACA | 0.365 E-score
ATGTAAAG | 0.164 E-score
AACTGCTA | 0.0364 E-score
TCTCCGAA | 0.161 E-score
CTTATTAC | 0.332 E-score
AGCTGAAC | -0.0772 E-score
ATCATCTA | 0.148 E-score

Sequence | binding signal
ATGCAGTC | -0.0482 E-score
GCAGAAAC | -0.0283 E-score
GCATATTA | 0.153 E-score
GGGGCTAA | -0.0896 E-score
ATAATAAT | 0.31 E-score
CTGATATA | 0.258 E-score
CACAATGA | 0.00707 E-score
ACATAGTA | 0.298 E-score
CTATATAG | 0.413 E-score
GAAATTCA | 0.106 E-score
CATAGAAA | 0.105 E-score
ACTAGAAT | 0.349 E-score
CACAGAGG | -0.0801 E-score
ACTCCAAA | -0.0283 E-score
GTTAACGA | 0.0428 E-score
AATACTAA | 0.287 E-score
AAGTGGTC | -0.168 E-score
TGAGGTAA | 0.126 E-score
ATGACCCA | -0.129 E-score
GGTAGCGA | 0.0646 E-score
CTACCACA | 0.343 E-score
ACTATAGC | 0.207 E-score
CAAATCTA | 0.354 E-score
AGATACCG | 0.171 E-score
CCTAATAC | 0.14 E-score

Sequence | binding signal
AAGCTACC | 0.362 E-score
GAATAAAA | 0.119 E-score
CCACTATC | 0.0612 E-score
TATAAAGA | -0.131 E-score
ATGGTATC | 0.0289 E-score
AAGTAGTG | 0.211 E-score
GAATATAC | 0.293 E-score
CTGGAGGA | -0.0909 E-score
ACTCTACC | -0.0607 E-score
GCACTACC | 0.0373 E-score
GAAATTAA | 0.278 E-score
TCAAGGAA | -0.0876 E-score
CTCGACGA | -0.162 E-score
AGTAGGTA | 0.4 E-score
GCTCGCAA | -0.145 E-score
AATAATAC | 0.335 E-score
ACCGTAGT | 0.0984 E-score
CGACCAAC | -0.152 E-score
GAAAAACA | 0.0708 E-score
GAATAATC | -0.0939 E-score
ATCAAAAT | 0.231 E-score
ATCTCTAC | 0.118 E-score
ACACTACA | 0.294 E-score
AGGAGGGA | -0.173 E-score
GTACTTTA | 0.344 E-score

Sequence | binding signal
CATCTATA | 0.201 E-score
AGATATAT | 0.421 E-score
AAAACTGC | -0.0367 E-score
GTTCAACA | 0.0437 E-score
AATCGTGA | -0.118 E-score
AACCAGTA | 0.278 E-score
AGAGCCAA | -0.0861 E-score
CCGTACTA | 0.201 E-score
CAATAAAA | 0.239 E-score
CATACATG | 0.171 E-score
AGACCTAG | 0.0543 E-score
CTCGAAAC | 0.104 E-score
GGAGAAAC | -0.116 E-score
CTAGATAA | 0.3 E-score
AGCGCCGG | -0.146 E-score
GATGTACA | 0.29 E-score
CAAATATG | 0.161 E-score
CACAAGAA | -0.0545 E-score
ATTTCTAA | 0.357 E-score
GTGTTACA | 0.168 E-score
AGTTATAC | 0.241 E-score
CTCCTTGA | -0.109 E-score
ACGGTCCT | -0.132 E-score
AGGACTAG | -0.0267 E-score
ACTTGTTC | 0.195 E-score

Sequence | binding signal
CACTGCTA | 0.0112 E-score
GAGTACAA | 0.136 E-score
CAAGTTGA | -0.0731 E-score
ATAAATAT | 0.369 E-score
AAGCCTCA | -0.158 E-score
CAACTACA | 0.234 E-score
TGTAAAAA | 0.34 E-score
ACTATCTC | 0.263 E-score
AACTCTCT | 0.0603 E-score
ACTGAAGG | -0.0541 E-score
GCGGTTAA | 0.123 E-score
GTCGAGGA | -0.0836 E-score
AGAGTGCG | -0.139 E-score
TAAATCTA | 0.364 E-score
GCGTAAAA | 0.139 E-score
CACTACGA | 0.123 E-score
GTTTAGTA | 0.31 E-score
AAAAGAGA | 0.147 E-score
ATACTAGC | 0.288 E-score
AATCTAAC | 0.199 E-score
CCATCTAC | 0.213 E-score
AAACTTCA | 0.0505 E-score
